# Source: PubChem BioAssay (Tox21)
# Values joined by “and” are separate entries in the source; they are usually repeats but may differ in a detail not shown here. Equal entries are not always repeated. Inconclusive results are not listed. Where a call stands in place of a potency, no number is given. Some structures have more than one record in an assay (separate samples or runs), and their calls can disagree. Active and inactive are the calls of the source. Calls come from the whole dose curve; as a rule, active = well fitted curve in the direction sought with a large enough effect in the repeat runs; inconclusive = weak or mixed curves; inactive = no such curve, though single readings can be large; an effect the other way counts as inactive or inconclusive.
# Legend:
# [1] = A CellTox Green Cytotoxicity Assay to monitor cytotoxicity in HEK293 cells - 40 hour (AID 1224871); note: nearly all actives have a fitted effect of over 45% in size; note: potency is the fitted concentration of half-maximal effect
# Outline: (§1)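 HEK293 cells, 600/well, were preincubated 5 hours and then exposed to compounds at 37 C for up to 40 hours. A cell-impermeant cyanine dye staining dead-cell DNA was read by fluorescence at 0, 8, 16, 24, 32 and 40 h time points.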
# [2] = qHTS RealTime-Glo MT Cell Viability Assay in HEK293 cells - 16 hour (AID 1224872); note: top concentration of the series differs between compounds; nearly all actives have a fitted effect of over 50% in size
# Outline: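 Tox21 10K qHTS, HEK293, 600 cells/well, RealTime-Glo reagent co-dispensed with cells; 5 h preincubation, compound by pintool, 37 C, luminescence at 0–40 h.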
# [3] = qHTS RealTime-Glo MT Cell Viability Assay in HepG2 cells - 8 hour (AID 1224873); note: nearly all actives have a fitted effect of over 55% in size
# Outline: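 HepG2 cells mixed with RealTime-Glo MT reagents (NanoLuc plus cell-permeant prosubstrate) were seeded at 600 cells/well, incubated 5 h at 37 C/5% CO2, then pinned with compounds in DMSO; nonlytic luminescence tracked viability during 40 h treatment.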
# [4] = qHTS RealTime-Glo MT Cell Viability Assay in HEK293 cells - 40 hour (AID 1224874); details: RealTime-Glo luminescence; max response: stronger effect = lower value; note: nearly all actives have a fitted effect of over 50% in size
# Outline: (§2)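 600 cells/well were plated with the nonlytic NanoLuc/prosubstrate reagent, pre-incubated 5 h, then given 23 nL of compound in DMSO. Incubation at 37 C for 40 h, with luminescence from viable-cell-reduced substrate read repeatedly from 0 h.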
# [5] = A CellTox Green Cytotoxicity Assay to monitor cytotoxicity in HEK293 cells - 24 hour (AID 1224875); note: nearly all actives have a fitted effect of over 45% in size; note: potency is the fitted concentration of half-maximal effect
# Outline: as §1
# [6] = A CellTox Green Cytotoxicity Assay to monitor cytotoxicity in HepG2 cells - 16 hour (AID 1224876); note: nearly all actives have a fitted effect of over 45% in size
# Outline: (§3)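 HepG2 cells, 600/well, preincubated 5 h with CellTox Green dye, then exposed to Tox21 compounds in DMSO at 37 C for up to 40 h. Dead-cell DNA fluorescence read at the indicated time point.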
# [7] = qHTS RealTime-Glo MT Cell Viability Assay in HepG2 cells - 32 hour (AID 1224877); note: nearly all actives have a fitted effect of over 55% in size
# Outline: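 Cells + NanoLuc/prosubstrate dispensed (600 cells/well) → 5 h at 37 C/5% CO2 → compounds in DMSO transferred → 40 h incubation at 37 C, luminescence read at 0, 8, 16, 24, 32, 40 h.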
# [8] = A CellTox Green Cytotoxicity Assay to monitor cytotoxicity in HepG2 cells - 24 hour (AID 1224878); note: nearly all actives have a fitted effect of over 45% in size
# Outline: as §3
# [9] = qHTS RealTime-Glo MT Cell Viability Assay in HEK293 cells - 0 hour (AID 1224880); note: nearly all actives have a fitted effect of over 45% in size; note: potency is the fitted concentration of half-maximal effect
# Outline: as §2
# [10] = A CellTox Green Cytotoxicity Assay to monitor cytotoxicity in HepG2 cells - 40 hour (AID 1224879); note: nearly all actives have a fitted effect of over 40% in size; note: potency is the fitted concentration of half-maximal effect
# Outline: as §3
SMILES,Potency [1],Potency [2],Potency [3],max response [4],Potency [5],Potency [6],Potency [7],Potency [8],Potency [9],Potency [10]
COc1cc2[nH]c(=O)[nH]c(=O)c2cc1OC,inactive,inactive,inactive,1.95% (inactive),inactive,inactive,inactive,inactive,inactive,–
CCCOCCOCCO,inactive,inactive,inactive,2.29% (inactive),inactive,–,inactive,inactive,inactive,inactive
O=C(NCCCN1CCOCC1)c1ccc(Cl)cc1,inactive,inactive,inactive,7.84% (inactive),inactive,inactive,inactive,–,inactive,inactive
CC1(C)C2=CCCC(C)(C)[C@]23CC[C@H]1C3,38.9 µM (active),inactive,inactive,-11.7% (inactive),inactive,inactive,inactive,–,24.5 µM (active),–
CC1=NN(c2ccc(C(=O)O)cc2)C(=O)C1,inactive,inactive,inactive,-25.1% (inactive),inactive,inactive,inactive,–,inactive,–
CC1=CC(=O)CC(C)(C)C1(O)/C=C/C(C)=C\C(=O)O (stereo not given),inactive,inactive,inactive,8.54% (inactive),inactive,–,inactive,inactive,inactive,inactive
Nc1c(I)cc(I)c(C(=O)N(CCC(=O)O)c2ccccc2)c1I,inactive,inactive,inactive,-10.8% (inactive),inactive,inactive,inactive,–,inactive,–
O=C(O)c1ccc(CO)o1,inactive,inactive,inactive,-0.778% (inactive),inactive,–,inactive,inactive,inactive,–
Cc1oncc1C(=O)Nc1ccc(C(F)(F)F)cc1,inactive,inactive,inactive,8.36% (inactive) and -3.36% (inactive),inactive,inactive,inactive,–,inactive,54.9 µM (active) and inactive
COc1ccccc1N=Nc1c(S(=O)(=O)O)cc2cc(S(=O)(=O)O)cc(NC(C)=O)c2c1O,inactive,inactive,inactive,1.04% (inactive),inactive,–,inactive,inactive,inactive,inactive
Cc1cc(O)c2c(O)c3c(O)cccc3cc2c1,inactive,inactive,inactive,-16.2% (inactive),inactive,inactive,inactive,–,inactive,inactive
CCOC(=O)/C=C/C(=O)O,inactive,inactive,inactive,16.2% (inactive),inactive,inactive,inactive,–,inactive,inactive
CNC(=O)N(c1ccccc1)c1ccccc1,inactive,inactive,inactive,10.9% (inactive),inactive,–,inactive,–,inactive,inactive
CCCCC/C(=C\c1ccccc1)CO,43.1 µM (active),inactive,inactive,-12.8% (inactive),48.4 µM (active),–,inactive,inactive,inactive,inactive
C[Si](NC1CCCCC1)(NC1CCCCC1)NC1CCCCC1,inactive,inactive,inactive,-24.6% (inactive),inactive,–,inactive,inactive,inactive,inactive
CCC(C(=O)OCCOCCN(CC)CC)c1ccccc1 (stereo not given),inactive,inactive,inactive,4.17% (inactive),inactive,inactive,inactive,–,inactive,inactive
Cc1cnc(C)c(C)n1,inactive,inactive,inactive,-11.2% (inactive),–,–,inactive,inactive,inactive,inactive
Cc1ccc(/C=N/n2c(-c3ccccc3)csc2=S)cc1,inactive,inactive,inactive,-0.419% (inactive),–,inactive,inactive,inactive,inactive,inactive
NC(=O)N(O)[C@@H]1COc2cc(OCc3ccccc3)ccc21,inactive,inactive,inactive,–,inactive,inactive,inactive,–,inactive,–
Nc1ccc(S(=O)(=O)O)c(N)c1,inactive,inactive,inactive,-8.29% (inactive),–,–,inactive,inactive,inactive,inactive
CCOCCn1c(C2CCN(CCc3ccc(C(C)(C)C(=O)O)cc3)CC2)nc2ccccc21,inactive,inactive,inactive,0.952% (inactive),inactive,–,inactive,–,inactive,–
CC(=O)[C@H]1CC[C@H]2[C@@H]3C=CC4=CC(=O)CC[C@@]4(C)[C@@H]3CC[C@]12C,inactive,inactive,inactive,–,inactive,inactive,inactive,inactive,inactive,inactive
O=C(O)c1cccc(O)c1,inactive,inactive,–,8.08% (inactive),inactive,inactive,inactive,inactive,inactive,inactive
CC(C)(C)C(=O)C(Oc1ccc(Cl)cc1)n1ccnc1 (stereo not given),inactive,inactive,inactive,–,inactive,inactive,inactive,inactive,inactive,inactive
